Screening data deposited in PubChem BioAssay by several laboratories.
EBV gp42 block – inhibitors of Epstein-Barr virus glycoprotein 42; inhibition, % (tested at 21.74 µM); Q1HVG2; Fluorescence polarization binding assay, mP read-out; 220,000 tested, 0.42% active; in the data active = inhibition above about 50%
MEX-5 binding – C. elegans MEX-5 TCR-2 RNA binding activity; MEX-5/FITC-TCR2 RNA binding, fluorescence polarization; stronger effect = lower value; activity score (negative = inhibition of binding), % at 10 µM; 300,000 tested, 0.38% active; AID 1832;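 active = inhibition past about -25% in most replicates, and total fluorescence under double the plate's negative control median, limit read from the data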;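 also: 0% = DMSO and -100% = 5 µM competing unlabeled TCR2 RNA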
Target sequence (Q9XUB2 whole entry, looked up): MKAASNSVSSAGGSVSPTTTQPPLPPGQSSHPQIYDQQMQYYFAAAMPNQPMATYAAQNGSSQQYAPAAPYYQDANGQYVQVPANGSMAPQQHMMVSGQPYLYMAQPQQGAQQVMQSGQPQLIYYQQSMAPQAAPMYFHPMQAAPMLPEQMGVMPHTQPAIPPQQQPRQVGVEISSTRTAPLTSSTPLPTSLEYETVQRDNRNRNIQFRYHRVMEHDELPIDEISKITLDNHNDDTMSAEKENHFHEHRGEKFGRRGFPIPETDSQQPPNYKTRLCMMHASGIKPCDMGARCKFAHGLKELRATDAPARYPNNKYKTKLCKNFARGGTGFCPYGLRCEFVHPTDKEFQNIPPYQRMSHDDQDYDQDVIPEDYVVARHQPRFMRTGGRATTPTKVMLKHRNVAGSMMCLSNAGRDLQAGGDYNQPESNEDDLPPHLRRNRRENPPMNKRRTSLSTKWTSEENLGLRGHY
GLD-1 RNA inh – GLD-1-TGE RNA interaction inhibition (C. elegans) | Q17339 | inhibition, % at 5.96 µM | purified GLD-1 + fluorescein TGE RNA, fluorescence polarization | 320,000 tested, 0.44% active;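 active = percent inhibition above a per-plate cutoff, the plate mean of test compounds plus 3 SD, cut at about 30% in these data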;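 also: 0% = DMSO wells with GLD-1 and probe and 100% = wells lacking GLD-1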
BCLXL inh – blocks human Bcl-xL binding to Bim BH3 peptide | inhibition, % at 10.9 µM | Q07817 | 320,000 tested, 0.7% active | GST-Bcl-xL / FITC-Bim BH3 peptide fluorescence polarization;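 active = inhibition above the mean of all tested compounds plus 3 SD, cutoff set per campaign, cut at about 30% in these data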;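 also: 0% = DMSO wells and 100% = unlabeled Bim-BH3 peptide competitor; inhibitors lower millipolarization by displacing the labeled peptide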
MCL1-BIM inh – inhibitors of human MCL1 binding to BIM-BH3 peptide; Q07820; GST-MCL1 / FITC-Bim-BH3 fluorescence polarization; inhibition, % at 10.9 µM; 320,000 tested, 0.68% active; AID 2057;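 active = inhibition above the mean inhibition of all tested compounds plus 3 SD, set per campaign, cut at about 40% in these data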;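 also: 0% = DMSO wells and 100% = unlabeled Bim-BH3 peptide control; higher means more loss of mP so more displacement of Bim peptide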
GLD-1 TGE cf – confirmation of C. elegans GLD-1 TGE RNA binding inhibitors; GLD-1/FL-TGE RNA fluorescence polarization, biochemical; AID 2459; inhibition, % at 5.96 µM; shares compounds with GLD-1 RNA inh; 550 tested, 10% active;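 active = average inhibition across triplicates above the hit cutoff set in the primary screen, cut at about 32% in these data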;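 also: 0% = GLD-1 with RNA probe and DMSO and 100% = wells lacking GLD-1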
Numbers without * were called inactive; . = no result shown. Rows were chosen to be rich in hits. Some 1.3% of all compounds tested hit in one or more screens of this group.

SMILES	EBV gp42 block	MEX-5 binding	GLD-1 RNA inh	BCLXL inh	MCL1-BIM inh	GLD-1 TGE cf
Cc1cc(C)cc(NC(=S)N2CCC(NC(=O)c3ccco3)CC2)c1	.	1	4	1	4	.
CCc1c(C)sc(NC(=O)OC)c1C(=O)N1CCCCC1	38	.	33*	37*	41*	7
Cc1cc(NC(=O)c2ccccc2C)n(-c2cccc(F)c2)n1	.	2	2	3	2	.
Nc1c(Cl)ncnc1N/N=C/c1ccc2ccccc2n1	4	.	32*	17	15	-6
CCOc1ccc(S(=O)(=O)Nc2nc3ccc(OC)cc3s2)cc1	9	0	39*	3	0	-2
CC(=O)C1=C(c2ccccc2)OC(N)=C(C#N)C1c1ccccc1C (stereo unspecified)	-7	0	4	2	-3	.
CCNC(=O)N1c2ccc(OC)cc2C(C)=CC1(C)C	2	-3	70*	52*	-2	-4
Cc1cccc(C)c1NC(=O)COC(=O)CCc1c[nH]c2ccccc12	.	.	10	1	-1	.
O=C(NC1CCCC1)c1ncn[nH]1	-6	3	-3	2	13	.
CCOC(=O)c1c(C)nc2sc3c(=O)n(-c4ccc(OC)cc4)nnc3c2c1-c1ccc(OC)cc1	-18	0	3	5	7	.
O=C(CSc1ccc(-c2ccco2)nn1)NCc1ccccc1Cl	11	-4	34*	42*	41*	-7
C=C(C)CSc1nc2nc(C)cc(C)n2n1	0	-1	35*	29	35	-7
CCOc1ccc(-c2noc(-c3cccnc3)n2)cc1OCC	-9	.	102*	1	3	-2
Cc1ccc(/C=c2\sc3nc(-c4ccccc4Br)nn3c2=O)o1	-2	-5	-3	16	32	.
COc1ccc(CCNc2cc(C)[nH]c(=O)c2)cc1OC	.	1	3	3	3	.
CC(C)CCn1c(Cl)nc2c1c(=O)n(C)c(=O)n2C	3	-3	31*	7	3	-2
O=C(Nc1nc(-c2cccs2)cs1)c1ccc([N+](=O)[O-])o1	.	.	-2	8	15	.
CCOc1ccc(C(=O)n2cnnc2N)cc1	-25	-1	35*	-1	-8	4
CN1CCN(c2nc3nonc3nc2N2CCN(C)CC2)CC1	-6	-5	35*	33*	29	4
Cc1ccc(C2c3sc(=O)[nH]c3SC3C(=O)NC(=O)C32)cc1 (stereo unspecified)	25	-46*	54*	24	32	29
O=C(O)C1Sc2[nH]c(=O)sc2C2c3cc(Br)ccc3OC(=O)C12 (stereo unspecified)	12	.	54*	38*	45*	-2
Cc1ccc(CNC(=O)c2ccc(Br)o2)cc1	-33	0	-4	1	4	.
Cc1ccc2nc3n(c(=O)c2c1)-c1ccc(Cl)cc1C(=O)NC3Cc1ccccc1 (stereo unspecified)	.	.	33*	4	3	1
CSc1ccccc1C(=O)C1CCCN(S(=O)(=O)c2c(C)noc2C)C1 (stereo unspecified)	-10	0	-2	6	6	.
CCOc1ccc(NC(=O)CC2S/C(=N/N=C3CCCCCC3)NC2=O)cc1 (stereo unspecified)	.	1	39*	0	2	1
SMILES	EBV gp42 block	MEX-5 binding	GLD-1 RNA inh	BCLXL inh	MCL1-BIM inh	GLD-1 TGE cf
CC(C)=CCc1cc([C@@H]2CC(=O)c3ccc(O)c(CC=C(C)C)c3O2)ccc1O	.	-3	43*	2	1	-6
COCCn1c(=NC(=O)c2ccc(S(=O)(=O)N3CCCc4ccccc43)cc2)sc2cc(S(C)(=O)=O)ccc21	-6	2	32*	4	2	-8
CC(C)N1C(=O)C2ON(c3ccccc3)C(c3cccs3)C2C1=O (stereo unspecified)	5	1	38*	7	10	-5
O=c1c2cccc(Cl)c2nc2n1Cc1ccccc1-2	-17	-2	42*	11	19	1
COc1ccc(S(=O)(=O)C(C#N)c2nc3ccccc3nc2N2CCCC(C)C2)cc1 (stereo unspecified)	32	-7	33*	43*	41*	7
CN=C(NC(=O)Nc1c(C)cccc1C)NC(=O)Nc1c(C)cccc1C	-5	0	-5	4	-3	.
CCc1cccc(C)c1NC(=O)C1=C(C(=O)O)CCCC1	1	-1	39*	29	32	7
COc1ccc(C(=O)c2c(NC(C)=O)sc3c2CCN(C(=O)OC(C)(C)C)C3)cc1	0	1	-6	1	-2	.
O=C(O)/C=C/c1ccc(Cn2ccnc2)cc1	.	1	2	6	0	.
Cc1ccc(-c2csc(N3CCN(CCCn4c(C(F)(F)F)nc5ccccc54)CC3)n2)cc1	.	0	40*	3	1	-1
COc1ccc(CN(C)C(=O)/C=C/c2ccc(S(=O)(=O)N3CCCCCC3)cc2)cc1	.	.	0	6	6	.
Cc1ccc(NS(=O)(=O)c2ccc(NC(=O)c3ccccc3C(=O)O)cc2)cc1C	.	1	2	7	2	.
O=C(N/N=C/c1ccccc1O)NC12CC3CC(CC(C3)C1)C2	.	-1	5	2	4	.
Cc1ccc(C(=O)CNc2cc(C)ccc2C)cc1	.	-3	-1	3	-1	.
CCSc1nc2sc3c(c2c(=O)[nH]1)CC(C)(CC)OC3 (stereo unspecified)	0	0	6	3	6	.
CCn1c(S(=O)(=O)O)nc2ccccc21	-11	-1	3	1	-1	.
NS(=O)(=O)c1ccc(Sc2nc3ccccc3s2)c([N+](=O)[O-])c1	0	-3	6	2	3	.
CCCS(=O)(=O)c1c(S(=O)(=O)CCC)c2c(N)cccn2c1C(=O)OC	-1	-10	35*	21	12	-1
COc1cccc(CNC(=O)c2cc(S(=O)(=O)N3CCCC3)cn2C)c1	.	1	2	4	7	.
O=C(CCNC(=O)c1ccco1)NCc1ccc(C(=O)O)cc1	.	.	-1	.	.	.
